High-throughput results from PubChem BioAssay.
The full list was thinned out, with hits kept by preference.
Tgondii IFNg – blocks Toxoplasma gondii growth in the presence of IFN-gamma; activity change, negative = inhibition, % (no concentration beside the values); 69,000 compounds, 3.8% hits; AID 1259416; Toxoplasma gondii growth in IFN-gamma-treated host cells; stronger effect = lower value; in the data active means activity change below about -70%, passing the limit was not always enough;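 further: host cells are HeLa cells infected with Toxoplasma gondii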
Each line names hits and unclear results; the compound was inactive in the other large screens; ! = a repeat was not active.

CCC(Cn1cnc(-c2ccccc2)c1-c1cccc(C)n1)N1CCN(C)CC1 (configuration not stated)	none
COc1ccc(CC(=O)NCCc2sc(-c3ccc(F)cc3)nc2C)cc1OC	none
CCn1c(=O)n(CC)c2cc(CN(Cc3sccc3C)CC(C)O)ccc21 (configuration not stated)	none
Clc1ccc(-n2cnnc2C2CCNCC2)cc1	none
CS(=O)(=O)c1ccc(-c2cnc(N)c(C(=O)Nc3ccccc3)n2)cc1	Tgondii IFNg -86
CCn1c(C2CCN(C(=O)CCCn3ccnc3)CC2)n[nH]c1=O	none
O=C(Cc1ccc2c(c1)OCO2)N1CCC(c2nc(-c3ccsc3)cc(=O)[nH]2)CC1	Tgondii IFNg -80
CCc1ccc(S(=O)(=O)Nc2ccc3c(c2)CCC(=O)N3CC(C)C)cc1	Tgondii IFNg -90
OCC1(Cc2cccc(C(F)(F)F)c2)CCN(c2ccc3ccccc3n2)CC1	none
Cc1cccc(-c2nnc(-c3nc(NCc4ccc(F)cc4)c4ccccc4n3)o2)c1	none
CN(C)C(=O)CN1CCN(Cc2cccc(C(=O)Nc3cnn(C)c3)c2)CC1	none
CN(C)C(=O)c1ccc2ncnc(N3CCCCC3)c2c1	none
N#Cc1c(-c2ccccc2)cc(-c2ccc(Cl)cc2)nc1N	none
CCc1c(C)[nH]n2c(=O)cc(CCCn3cnc4ccccc4c3=O)nc12	none
CC1(C)O[C@@H]2CC3C4CCC5=CC(=O)C=C[C@]5(C)[C@@]4(F)[C@@H](O)C[C@]3(C)[C@]2(C(=O)CO)O1 (some centres not stated)	none
CCN(C[C@@H]1[C@H](c2ccccc2)[C@H](CO)N1C(=O)COC)S(C)(=O)=O	none
Cc1ccc(C(=O)CSc2nnc(-c3ccncc3)n2C)cc1	none
NC1CCCN(C(=O)c2[nH]cnc2-c2ccccc2)CC1 (configuration not stated)	none
CN1CCC2(CCN(C(=O)c3cc(C(F)(F)F)[nH]n3)CC2)C1	none
CCN1CCCC1CNC(=O)c1ccc2c(c1)[nH]c(=O)n2Cc1ccc(OC)cc1 (configuration not stated)	none
O=C(c1cnccn1)N1CCC2(CCCN2)CC1	none
CCOc1ccc(S(=O)(=O)N2CCC3(CC2)c2cccn2-c2ccc(C)cc2N3CC)cc1	Tgondii IFNg -92
CC(=O)N1CCC2(CC1)C(=O)N(CC1CC1)C2c1ccccc1 (configuration not stated)	none
COc1ccc(C#Cc2ccc3c(c2)[C@H]2[C@H](CCN2C(=O)Nc2ccc(C(F)(F)F)cc2)[C@H](CO)N3C)cc1	none
C[C@@H]1CN([C@H](C)CO)C(=O)Cc2cc(NC(=O)CCC(F)(F)F)ccc2O[C@H]1CN(C)CC1CC1	none
COc1ccc(-c2nsc3c(SCc4ccccc4)ncnc23)cc1	none
Cc1nnc(-c2ccccc2-c2ccccc2CO)s1	none
Cc1ncc(C(=O)N2CCCC(CCc3ccc(F)cc3)C2)s1 (configuration not stated)	none
COc1ccc(CNC(=O)c2nc(Nc3ccc(F)cc3)c3ccccc3n2)c(OC)c1	none
CCc1nc2cc(NC(=O)COc3ccc4nsnc4c3)ccc2n1C	none
CN1C(=O)c2cc(NC(=O)C3CCOCC3)ccc2OC[C@@H]2O[C@H](CC(=O)NCC3CCCCC3)CC[C@H]21	none
O=C(N1CCc2onc(-c3ccccc3F)c2C1)C1(Cn2cccn2)CC1	none
CCc1ccccc1NC(=O)c1nnn(Cc2nc(-c3ccccc3)oc2C)c1C	none
COc1cc(NS(C)(=O)=O)ccc1Cc1c2ccccc2nc2ccccc12	Tgondii IFNg -83
CCC(CC)C(=O)Nc1cc(Cl)ccc1OC	none
Cc1ccc(S(=O)(=O)Nc2ccc(-c3nc4ccccc4[nH]3)cc2)cc1	Tgondii IFNg -81
Cc1ccc(Nc2nc(C(=O)Nc3ccc4c(c3)OCCO4)nc3ccccc23)cc1	none
COc1ccc(-n2ccnc2-c2cccc(C(C)N(C)C)c2)cn1 (configuration not stated)	none
CC1N(Cc2cccnc2)C(=O)COC12CCN(Cc1cnn(C)c1)CC2 (configuration not stated)	none
C[C@H](CO)N1C[C@H](C)[C@@H](CN(C)CC2CC2)OCCCC[C@H](C)Oc2ccc(NC(=O)c3ccccc3)cc2C1=O	none
COc1cc(NC(=O)c2ccc(Cl)cc2Cl)ccc1-c1cc2ccccc2oc1=O	Tgondii IFNg -85
Cc1ccc(CSc2nnc3c(n2)[nH]c2ccc(Br)cc23)cc1	Tgondii IFNg -80
CC(=O)Nc1ccc(S(=O)(=O)N2CCC(O)(c3ccccn3)CC2)cc1	none
COCC1CCCN(C(=O)c2ccc(-c3cccnc3)nc2)C1 (configuration not stated)	none
COC(=O)c1c(NCc2ccc(OC)cc2)c2cccc(Cl)c2[nH]c1=O	none
Cc1cc(C)c(NC(=O)c2nnn(Cc3nc(-c4ccccc4)oc3C)c2C)c(C)c1	Tgondii IFNg -77
COc1ccc(CN2C[C@@H]3CC[C@@](O)(c4ncccc4C)[C@@H]3C2)cc1	none
Cc1nc2ncnn2c(NCc2ccc3c(c2)OCO3)c1Cc1ccccc1	Tgondii IFNg -95.5
Nc1c(C(=O)c2ccc[nH]2)cnn1-c1ccc(F)cc1	none
CSc1sc(-c2ccn[nH]2)c(-c2ccccc2)c1C#N	Tgondii IFNg -85
CCc1nc(OCC(=O)Nc2ccc(Cl)c(C(F)(F)F)c2)c2ccccc2n1	none
COc1cc2ncnc(Nc3ccc(Cl)cc3F)c2cc1OC	Tgondii IFNg -82
